# The list is not random: actives were taken first. Their share in the collection is about 2.9%.
# KLK7 zymogen act = activators of human kallikrein-7 zymogen; purified proKLK7, EDANS-DABCYL substrate fluorescence; 100% is mature enzyme control, 0% vehicle; activation, % at 7 µM; 0.9% of 370,000 active;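 active = activation above the mean of all tested compounds plus 3 SD, computed per campaign excluding outliers beyond control limits, cut at about 13% in these data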
# PLCg1 inh = PLC-gamma1 (human) inhibition, primary screen. P19174. purified PLC-gamma1, fluorogenic substrate, fluorescence. inhibition, % at 12.2 µM. 0.84% of 370,000 active. AID 720700; in the data active = inhibition above about 9.5%
# ADAM10 inh = inhibitors of human ADAM10. O14672. recombinant ADAM10, EDANS/DABCYL FRET peptide cleavage, 3 h. inhibition, % at 7 µM. 0.62% of 370,000 active. AID 720582;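 active = inhibition above a per-campaign cutoff equal to the mean of compounds falling between control-based bounds plus 3 SD, cut at about 20% in these data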;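 note: 0% = DMSO wells while the 100% control is not disclosed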
# PLCb3 inh = blocks human PLC-beta3 enzyme activity; Purified PLC-beta3, fluorogenic substrate, fluorescence; inhibition, % at 12.2 µM; 0.18% of 370,000 active; Q01970; AID 720704; in the data active = inhibition above about 11%;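 note: 0% = median of compound wells on plate and 100% = full blocker control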
# ADAM17 inh = inhibitors of human ADAM17. AID 720648. 0.83% of 370,000 active. P78536. inhibition, % at 6.95 µM. recombinant ADAM17, EDANS/DABCYL FRET peptide cleavage;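 active = inhibition above the mean of compounds lying between control limits plus 3 SD, set per campaign, cut at about 8.5% in these data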;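 note: 0% = DMSO-only wells as the low control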
# Target sequence (P78536 215-824 limits assumed): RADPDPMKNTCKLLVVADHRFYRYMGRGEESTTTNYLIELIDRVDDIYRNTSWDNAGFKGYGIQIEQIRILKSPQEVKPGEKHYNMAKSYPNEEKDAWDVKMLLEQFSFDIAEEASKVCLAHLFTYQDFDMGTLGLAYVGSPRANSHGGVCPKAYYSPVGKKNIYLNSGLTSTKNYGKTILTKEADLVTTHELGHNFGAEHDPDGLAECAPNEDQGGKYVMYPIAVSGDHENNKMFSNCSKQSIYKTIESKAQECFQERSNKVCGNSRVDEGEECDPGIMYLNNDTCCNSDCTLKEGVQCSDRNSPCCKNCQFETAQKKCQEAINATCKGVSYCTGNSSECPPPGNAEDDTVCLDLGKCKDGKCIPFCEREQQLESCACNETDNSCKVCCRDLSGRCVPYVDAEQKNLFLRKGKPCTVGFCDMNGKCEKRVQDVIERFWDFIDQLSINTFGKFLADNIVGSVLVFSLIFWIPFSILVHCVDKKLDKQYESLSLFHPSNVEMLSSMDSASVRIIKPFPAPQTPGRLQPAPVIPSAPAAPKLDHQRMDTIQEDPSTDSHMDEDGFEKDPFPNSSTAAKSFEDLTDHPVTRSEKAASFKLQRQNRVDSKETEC
# KLK7 act conf = proKLK7 activation, confirmation; shares compounds with KLK7 zymogen act; purified proKLK7, EDANS-DABCYL substrate fluorescence; scaled: vehicle 0, mature enzyme 100; activation, % at 7 µM; 68% of 3,200 active;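 active = activation, as change over the incubation, above the mean of all tested compounds plus 3 SD, cut at about 13% in these data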
# EDANS-DABCYL int = counter-screen for kallikrein-7 activators: EDANS-DABCYL optical interference | activation, % at 7 µM | shares compounds with KLK7 zymogen act | 80% of 3,200 active | EDANS-DABCYL substrate fluorescence interference, no enzyme, 4 h; solvent 0%, active enzyme control 100%;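 active = activation above the all-compound mean plus 3 SD, ignoring values outside control-based bounds, cut at about 4.8% in these data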;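 note: value is the 4 h activation minus the activation read at time zero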
# K7 EDANS ctr = counter-screen for kallikrein-7 activators: EDANS-DABCYL interference, dose response | shares compounds with KLK7 zymogen act | EDANS-DABCYL peptide fluorescence interference, no enzyme | EC50, µM | 20% of 250 active | AID 720493;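 active = compounds that raise the fluorescence signal in this interference counterscreen, with EC50 at or below 10 µM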;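 note: intact quenched peptide substrate alone read at 355 nm excitation and 520 nm emission; signal is fluorescence gain from T0 to T4 after four hours at room temperature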
# Numbers without * were called inactive; i = inactive; nt = no result shown.
SMILES,KLK7 zymogen act,PLCg1 inh,ADAM10 inh,PLCb3 inh,ADAM17 inh,KLK7 act conf,EDANS-DABCYL int,others
O=c1c2cc(N3CCOCC3)ccc2[nH]c(=S)n1Cc1ccccn1,80*,i,-265,i,-57,21*,20*,
O=c1nc2n(CCO)c3ccccc3cc-2c(=O)[nH]1,18*,-264,i,-349,-194,48*,54*,
CCc1cc2c(=O)nc3n(c2s1)Cc1ccccc1/C3=C(/O)c1ccc(F)cc1,23*,i,-69,i,-15,65*,68*,
COC(=O)[C@]12C[C@H](CC(=O)NCc3cccc4ccccc34)C(=O)N(Cc3ccc4c(c3)OCO4)C1=C[C@H](C(C)C)O[C@@H]2C1CC1,0,0,12,2,3,nt,nt,
Cn1c(=O)c(-c2ccccc2)c(O)c2ccccc21,0,-29,-7,-28,-3,nt,nt,
Cc1c(O)ccc2c3c(c(=O)oc12)CCCC3,32*,i,i,i,i,71*,64*,
CC(C)(C)OC(=O)C[C@H]1C/C=C\C[C@H](CC(=O)N[C@@H](CO)Cc2ccccc2)C(=O)N[C@H](C(C)(C)C)COC1=O,0,2,-8,3,2,nt,nt,
CCc1ccc(NS(=O)(=O)c2ccc(OC)c(C)c2)cc1,0,1,11,0,1,nt,nt,
Cn1c(CNC(=O)CNS(=O)(=O)c2ccccc2)cc(=O)n(C)c1=O,1,1,0,-3,2,nt,nt,
CCOC(=O)c1c(-c2ccccc2)oc2ccc(OCC(O)CN(C)C)cc12 (stereo not drawn),17*,-369,i,i,-144,-13,-11,
CCC(CO)Nc1cccc2c1S(=O)(=O)N(Cc1cn(Cc3cccc(C(F)(F)F)c3)nn1)Cc1ccccc1O2 (stereo not drawn),0,-8,-31,-14,-6,nt,nt,
COc1ccc(C2Nc3ccccc3C(=O)N2NS(=O)(=O)c2ccc(C)cc2)cc1OC (stereo not drawn),31*,-293,i,-477,-210,8,7.1*,
CCc1ccc(-c2cn3nc(C)c(C)nc3n2)cc1,49*,i,i,i,i,73*,72*,
CCN(CC)C(=O)[C@H]1C[C@H](CC(=O)NCc2ccco2)C(=O)N2CCc3c([nH]c4cc(-c5ccco5)ccc34)[C@]12C,112*,i,i,i,-147,44*,51*,
Cc1ccc(/C=C2\Oc3c(ccc(O)c3CN3CCN(C)CC3)C2=O)cc1,58*,i,-157,i,-64,31*,25*,
CCOC(=O)C1(C)CCCN(C(=O)c2c(-c3ccccc3)noc2C)C1 (stereo not drawn),0,-1,-6,4,2,nt,nt,
CC(C)(C)N(Cc1ccccc1)C(=O)COC(=O)Cn1cnc2ccccc2c1=O,15*,5,-5,-4,4,1,1,
CC(NC(=O)c1cc2ccc(C(F)(F)F)cc2nc1N)c1cccc2ccccc12 (stereo not drawn),-3,-18,-13,-5,-1,nt,nt,
COc1ccccc1CN1CC(C(=O)N(C)CCOc2ccccc2)CCC1=O (stereo not drawn),0,-1,0,-5,-2,nt,nt,
COc1cccc(OC)c1C(=O)Nc1ccc2c(c1)OCCO2,0,4,0,4,-1,nt,nt,
COc1cccc2c(=O)cn[nH]c12,84*,i,i,i,-412,66*,64*,
C=CCN1C(=O)[C@H](CC(=O)NCC2CCCCC2)[C@@]2(C(=O)OCC)CCCC=C12,1,6,2,3,4,nt,nt,
COP(=O)(CC(=O)OC(C)(C)C)C(CC(C)C)NC(=O)OCc1ccccc1 (stereo not drawn),-1,-2,0,3,-2,nt,nt,
COc1cc(C2CC(=O)N(c3ccc(C)cc3)C(=O)C2)cc(OC)c1OC,0,1,9,-7,-3,nt,nt,
CC1=CC2=C(C=O)C(=O)C(C)(O)C(O)C2=CO1 (stereo not drawn),21*,-14,-23,-28,-6,29*,27*,
SMILES,KLK7 zymogen act,PLCg1 inh,ADAM10 inh,PLCb3 inh,ADAM17 inh,KLK7 act conf,EDANS-DABCYL int,others
COC(=O)c1ccc(C(=O)OC)c(NS(C)(=O)=O)c1,28*,-29,-24,-45,-15,21*,21*,
CC(NC(=O)COC(=O)c1cc([N+](=O)[O-])ccc1N1CCOCC1)c1ccccc1 (stereo not drawn),0,-1,1,-3,4,nt,nt,
COc1cccc(NC(=O)c2cc(-c3ccc(OC)cc3OC)nc3ccccc23)c1,67*,-121,-17,-170,-12,-14,-12,
CN(C)c1ccc(CC(=O)N2CCCC(c3cc(C(=O)Nc4ccc5c(c4)OCO5)no3)C2)cc1 (stereo not drawn),0,0,3,0,-4,nt,nt,
C/C(=N\N=C(/N)SC1CC(=O)N(c2ccc(Cl)c(Cl)c2)C1=O)c1cccs1 (stereo not drawn),0,-1,-3,1,-2,nt,nt,
O=C(c1ccccc1F)N1C(=O)c2cccc3cccc1c23,8,-77,-27,-120,-10,nt,nt,
COc1ccc(N2CCN(CCCNC(=O)CCc3cccc(Cl)c3)CC2)cc1,0,-2,-2,2,2,nt,nt,
Cc1cc(NCCN2CCOCC2)n2c(nc3ccccc32)c1C#N,16*,-360,i,-425,-214,-97,-170,
CCN(CC(=O)Nc1cc(Cl)ccc1C)C(=O)C1COc2ccccc2O1 (stereo not drawn),0,1,-14,-8,0,nt,nt,
COc1ccccc1-c1cc(-c2ccccc2)nc(=O)[nH]1,18*,i,-370,i,-136,10,14*,
CCn1nc2cc(C(=O)NCCc3cccs3)ccc2c1OC,18*,-295,i,-368,-196,8,3,
Cc1nc(NC2CCCC2)c2nnn(Cc3ccccc3)c2n1,0,6,9,2,1,nt,nt,
Cc1ccc2nc(-c3ccc(NC(=O)CSc4nnc(-c5cc(C)[nH]n5)n4N)cc3)sc2c1,33*,-60,-297,-71,-75,-3,-39,
CCOc1c2ccc(C(=O)NCc3ccc(OC)cc3)cc2nn1CCOC,13*,-366,i,-461,-246,-4,-5,
CC(C)COc1cccc(C(=O)Nc2ccc(CN3CCOCC3)cc2)c1,0,3,-5,-11,-1,nt,nt,
COC(=O)c1ccc(Oc2c(C)oc3c(CN4CCN(C)CC4)c(O)ccc3c2=O)cc1,65*,i,i,i,i,79*,73*,
COc1ccc2nc3ccccc3[n+]([O-])c2c1,27*,i,i,i,-140,32*,34*,
O=c1c2ccccc2[nH]c(=S)n1CCCN1CCN(c2ccccc2)CC1,0,2,4,-5,1,nt,nt,

# Screening data from PubChem.
